For one compound, NP40-soluble protein abundance results are on record in the supplement of paper PMC6411743.

SMILES strings stand for the structures. ± gives the standard deviation of the averaged measurements. Of roughly 5,400 targets only a part is listed; those with the largest changes were picked by preference.

This assay addresses T1, UniProt O00255|O00255-2|O00255-3.
T1 sequence (whole entry): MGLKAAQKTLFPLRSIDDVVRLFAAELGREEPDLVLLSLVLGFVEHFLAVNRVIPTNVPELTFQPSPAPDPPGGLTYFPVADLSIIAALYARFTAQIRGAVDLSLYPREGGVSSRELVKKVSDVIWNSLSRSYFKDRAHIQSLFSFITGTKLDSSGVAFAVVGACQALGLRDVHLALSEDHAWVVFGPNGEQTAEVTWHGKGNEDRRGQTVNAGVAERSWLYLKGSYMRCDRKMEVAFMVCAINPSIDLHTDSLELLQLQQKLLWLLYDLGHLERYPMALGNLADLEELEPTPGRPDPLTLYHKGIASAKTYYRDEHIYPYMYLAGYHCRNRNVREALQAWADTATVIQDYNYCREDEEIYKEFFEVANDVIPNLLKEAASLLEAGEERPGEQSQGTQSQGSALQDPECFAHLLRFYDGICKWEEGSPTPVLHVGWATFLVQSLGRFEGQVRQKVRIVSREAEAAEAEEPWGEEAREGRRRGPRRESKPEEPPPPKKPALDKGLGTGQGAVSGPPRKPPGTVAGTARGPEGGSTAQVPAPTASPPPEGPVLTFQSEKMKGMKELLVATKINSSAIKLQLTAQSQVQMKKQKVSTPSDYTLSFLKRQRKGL
In words: NP40-soluble protein abundance relative to vehicle (solubility fold change) (ratio); higher = more soluble protein in presence of GTP. The method, then:
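Solubility proteome profiling in Jurkat crude lysate. Lysate was treated with Mg-GTP (0.1-10 mM) for 10 min at room temperature and 3 min at 37 °C, then solubilised with 0.8% NP40 and benzonase, followed by ultracentrifugation. Proteins were quantified by TMT10 LC-MS/MS; the value is the NP40-soluble abundance relative to the NP40-processed vehicle, from 3 independent experiments.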

Consider `Nc1nc2c(ncn2[C@@H]2O[C@H](COP(=O)(O)OP(=O)(O)OP(=O)(O)O)[C@@H](O)[C@H]2O)c(=O)[nH]1` [guanosine triphosphate], for which the NP40-soluble protein abundance came to 1.05 ± 0.044 (concentration: 0.1mM); 1.04 ± 0.043 (concentration: 0.5mM); 1.04 ± 0.065 (concentration: 1mM); 1.07 ± 0.023 (concentration: 2mM); 1.16 ± 0.069 (concentration: 4mM); 1.14 ± 0.025 (concentration: 6mM). Also, the NP40-soluble protein abundance reads like this: (concentration: 8mM) 1.2 ± 0.016; (concentration: 10mM) 1.21 ± 0.023.
